Measurements from ChEMBL document CHEMBL3988442, “University of Dundee, Small-Polar-MMV Screening Library” (2021).
Among all 48,000 compounds or so, about 13,000 (27%) showed an effect of 50% or more. Some of the results follow.

System: Wolbachia pipientis
Experiment: Anti-Wolbachia Cell-Based Screen
Format: functional
Parameters: scale not given: in the data most compounds retested in dose-response had high values
Conditions: 5 µM

Compared with `C[C@@H]1CN(Cc2ccc(-c3ccncc3)cc2F)CC(C(N)=O)O1` (stereo partly specified), `NCc1cnn(-c2ccccc2C(=O)NCc2ccncc2)c1` is lower in “Percent Effect” value: -2.76% for the first, -9.699% for the second.

First: Cc1ccccc1OCCN(C)Cc1noc(CC(C)C)n1
Second: CCOc1ccccc1Nc1nc2c(C)nn(C)c2c(=O)n1C
The “Percent Effect” value of the first is lower: -23.34% for the first, -3.425% for the second.

Going from `Cc1nc(C)n(CC2CCCCN2CCCS(C)(=O)=O)n1` (stereo unspecified) to `CCc1nnc(CN2CCCCC2Cn2nc(C)nc2C)o1` (stereo unspecified), the “Percent Effect” value rises from 12.99% to 93.98%.

First: Clc1snnc1CN1CCCCC1Cn1cncn1 (stereo unspecified)
Second: CCc1nnc(CN2CCCCC2Cn2cncn2)o1 (stereo unspecified)
The “Percent Effect” value of the first is lower: -4.6% for the first, 78.77% for the second.

Going from `Cc1nc(C)n(CC2CCCCN2Cc2nnc(C3CC3)o2)n1` (stereo unspecified) to `Cc1nc(C)n(CC2CCCCN2Cc2cnc(C)s2)n1` (stereo unspecified), the “Percent Effect” value rises from 1.656% to 97.07%.

Compared with `Cc1nc(C2CCCN2Cc2nnc(Cc3ccccc3)o2)no1` (stereo unspecified), `CCc1nc(C2CCCN2Cc2nnc(Cc3ccccc3)o2)no1` (stereo unspecified) is higher in “Percent Effect” value: -12.76% for the first, 6.131% for the second.

Going from `c1ccc(Cc2nnc(CN3CCCCC3Cn3cncn3)o2)cc1` (stereo unspecified) to `c1ccc(Cc2nnc(CN3CCCC3Cn3cccn3)o2)cc1` (stereo unspecified), the “Percent Effect” value rises from 108.9% to 131.9%.

First: Cc1cnn(CC2CCCCN2CCn2cncn2)c1 (stereo unspecified)
Second: Cc1nc(C)n(CC2CCCCN2Cc2cscn2)n1 (stereo unspecified)
The “Percent Effect” value of the first is lower: -5.934% for the first, 10.69% for the second.

Going from `OC1CCN(c2ccc(CNc3nc4ccccc4s3)cc2F)CC1` to `Cc1ccc(F)cc1NC(=O)CNc1cccc2c1CCCC2`, the “Percent Effect” value falls from -3.16% to -15.05%.

First: CS(=O)(=O)N1CCc2[nH]cnc2C12CCN(C(=O)c1ccc[nH]1)CC2
Second: NC(=O)C1CCCN(S(=O)(=O)c2cnn(-c3ccccc3)c2)C1 (stereo unspecified)
The “Percent Effect” value of the first is lower: 5.069% for the first, 5.842% for the second.

Going from `NCCC1CN(Cc2cnc3c(-c4ccccc4)cnn3c2)CCO1` (stereo unspecified) to `Fc1ccc(-c2cnc(CN3CCCC3Cn3cccn3)o2)cc1` (stereo unspecified), the “Percent Effect” value falls from 4.404% to -6.963%.

Compared with `CN(C)CCCN(C)c1nccc(N2CCN[C@H]3CS(=O)(=O)C[C@H]32)n1`, `CN(C)C(=O)N1CCCC(C(=O)N(C)CCCc2cnn(C)c2)C1` (stereo unspecified) is higher in “Percent Effect” value: -10.75% for the first, 4.306% for the second.

First: COCCNC(=O)NCCn1nc(C(F)(F)F)n(C)c1=O
Second: O=C(NCC(F)(F)F)NC1CCCc2c1cnn2CCO (stereo unspecified)
The “Percent Effect” value of the first is lower: 0.0676% for the first, 2.681% for the second.

Compared with `CC1(C)CN(Cc2c[nH]c(CC3CCCC3)n2)CC[C@]1(C)O`, `COC(C)c1noc(CN2CCCNCC2)n1` (stereo unspecified) is higher in “Percent Effect” value: -6.969% for the first, -0.5202% for the second.

First: Cc1cc(C)c(S(=O)(=O)Nc2ccccc2CC(F)(F)F)cc1C(=O)O
Second: CC(=O)c1cccc(OCCCC(=O)N(C)CCC(F)(F)F)c1
The “Percent Effect” value of the first is higher: 3.88% for the first, 2.017% for the second.

Compared with `c1cnc2c(c1)nc1n2[C@@H](CNCc2nccs2)COC1`, `Fc1ccc(-c2nnc(CN3CCCC3Cn3cccn3)o2)cc1` (stereo unspecified) is higher in “Percent Effect” value: -1.802% for the first, 88.78% for the second.

Compared with `Cc1nc(C)n(CC2CCCN2Cc2cnc(C)s2)n1` (stereo unspecified), `CCCn1ncc2c(C(=O)Nc3cnn(CC)c3C)cc(C3CC3)nc21` is higher in “Percent Effect” value: -0.1768% for the first, 3.978% for the second.

Compared with `OCC(O)CSCc1cc(Cl)ccc1Cl` (stereo unspecified), `CC(C)OCCOCC(O)CN(C)C(=O)Nc1ccc(F)cc1Cl` (stereo unspecified) is lower in “Percent Effect” value: -6.234% for the first, -7.203% for the second.

First: O=C(NC1CCCc2c1[nH]c1ccc(F)cc21)c1n[nH]c2c1CCCC2 (stereo unspecified)
Second: O=C(NC1CCCc2c1[nH]c1ccc(F)cc21)c1n[nH]c2c1CCC2 (stereo unspecified)
The “Percent Effect” value of the first is lower: 120.6% for the first, 132.4% for the second.

Compared with `O=C(NCC1CC1)c1n[nH]c2c1CNCC2.O=C(O)C(F)(F)F.O=C(O)C(F)(F)F`, `O=C(NC1CCC1)c1n[nH]c2c1CNCC2` is higher in “Percent Effect” value: -32.44% for the first, -9.631% for the second.

First: O=C(c1cc2c([nH]c1=O)CCC2)N1CCCC1c1ccc(F)cc1 (stereo unspecified)
Second: CC(C)NC(=O)[C@@H]1C[C@@H](N)CN1C(=O)c1cc2c([nH]c1=O)CCCC2
The “Percent Effect” value of the first is higher: 20.74% for the first, 7.662% for the second.

First: CC(=O)NC1CCCc2c1[nH]c1ccc(F)cc21 (stereo unspecified)
Second: CC(=O)NC(c1cc(F)ccc1F)C1CC1 (stereo unspecified)
The “Percent Effect” value of the first is higher: 97.09% for the first, 0.9467% for the second.

First: O=C1CC(N(C(=O)c2ccc3[nH]c4c(c3c2)CCCC4)C2CC2)C(=O)N1 (stereo unspecified)
Second: Cc1nc(CNC(=O)Nc2ccc3c(c2)CCCC(=O)N3)sc1C
The “Percent Effect” value of the first is higher: 7.465% for the first, 3.802% for the second.

Going from `C/C=C(\C)CN1C[C@H](NC(=O)c2cc[nH]c2C)[C@@H](C2CC2)C1` to `CC(C)CNC(=O)c1cc(C2CC2)nc2c1c(C1CCCN1)nn2C` (stereo unspecified), the “Percent Effect” value rises from -10.95% to 129.8%.

Compared with `CN(C)c1ncncc1NC(=O)Cc1c[nH]c2ccc(F)cc12`, `CCc1cnc2c(c1NCc1ccncc1)c(=O)n(C)c(=O)n2C` is lower in “Percent Effect” value: -1.659% for the first, -11.7% for the second.

Compared with `CCOC(C)c1noc(CN2CCNCC2)n1` (stereo unspecified), `CCc1nc(CNc2cc(Cl)ccc2OCC2CCCO2)no1` (stereo unspecified) is lower in “Percent Effect” value: -2.697% for the first, -12.87% for the second.

Going from `NCc1cnn(-c2ccccc2C(=O)N2CCCC(C(N)=O)C2)c1` (stereo unspecified) to `CNC(=O)C1CCCN(C(=O)c2ccccc2-n2cc(CN)cn2)C1` (stereo unspecified), the “Percent Effect” value rises from 94.05% to 111.9%.

Compared with `CN(C)C(=O)N1CCCC(C(=O)N(C)Cc2cnc(N)nc2)C1` (stereo unspecified), `CN(C)C(=O)C1CCCN(C(=O)c2ccccc2-n2cc(CN)cn2)C1` (stereo unspecified) is higher in “Percent Effect” value: 11.15% for the first, 125.8% for the second.

Compared with `Cc1ccn(-c2ccc(C(=O)N3CCCC(C(N)=O)C3)cc2)n1` (stereo unspecified), `CNC(=O)C1CCCN(C(=O)NCCC2Cc3ccccc3C2)C1` (stereo unspecified) is lower in “Percent Effect” value: -6.024% for the first, -25.4% for the second.

First: NC(=O)c1cccc(CNC/C=C/c2ccccc2)c1
Second: Cn1c(CO)cnc1SC(C(=O)NC1CC1)c1ccccc1 (stereo unspecified)
The “Percent Effect” value of the first is higher: -6.459% for the first, -13.82% for the second.

Going from `CCc1cnc2c(c1NCc1ccc(OC)cc1)c(=O)n(C)c(=O)n2C` to `CCc1cnc2c(c1NCc1cccc(OC)c1)c(=O)n(C)c(=O)n2C`, the “Percent Effect” value falls from 121.6% to -3.77%.

First: CCc1cnc2c(c1Nc1ccc(OC)cc1)c(=O)n(C)c(=O)n2C
Second: CCc1cnc2c(c1Nc1cccc(OC)c1)c(=O)n(C)c(=O)n2C
The “Percent Effect” value of the first is lower: -2.304% for the first, 98.75% for the second.

Going from `CCn1c(Nc2ccccc2OC)nc2c(C)nn(C)c2c1=O` to `CCc1cnc2c(c1Nc1ccccc1OC)c(=O)n(C)c(=O)n2C`, the “Percent Effect” value rises from 5.481% to 117.3%.

Going from `COc1cccc(CNc2c(C)cnc3c2c(=O)n(C)c(=O)n3C)c1` to `CC(C)CC(NC(=O)c1cc(C2CC2)n[nH]1)c1ncnn1C` (stereo unspecified), the “Percent Effect” value rises from -20.05% to -18.23%.

First: O=C(N1CCCCC1)N1CCN(CC(O)c2ccc(F)cc2)CC1 (stereo unspecified)
Second: Cn1nc(C2CCCN2)c2c(C(=O)NCC(F)(F)F)cc(C3CC3)nc21 (stereo unspecified)
The “Percent Effect” value of the first is lower: -12.83% for the first, 125.9% for the second.

For `Cn1nc(C2CCNC2)c2c(C(=O)NCC(F)(F)F)cc(C3CC3)nc21` (stereo unspecified), the “Percent Effect” value was 104.4%.
